# Pf growth 48h – Primary qHTS for delayed death inhibitors of the malarial parasite plastid, 48 hour incubation; P. falciparum luciferase growth in erythrocytes, 48 h; Potency, µM (doses to about 28.7 µM), without a hit: top-dose activity change, negative = inhibition, hits mostly inhibitors; 310,000 tested, 5.9% active; AID 504832, 2011; also: potency is read from the fitted curve at half-maximal effect; % is scaled to controls: 0 for no effect and ±100 for the full control effect
#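 Growth was read as firefly luciferase luminescence after a 48 h, 37 C, 5% CO2 exposure of compounds to reporter-bearing P. falciparum cultures (0.1% parasitemia, 2% hematocrit final) in Albumax-supplemented RPMI 1640.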
# Shiga inhibitor – A qHTS for Small Molecule Inhibitors of Shiga Toxin. Vero cells, Shiga toxin protein synthesis inhibition reporter. inhibition, % at 38.7 µM. 290,000 tested, 9.2% active; in the data active = inhibition mostly above about 28%, no sharp cut-off; inactive = mostly below about 43%; also: 0% is about no effect
# Pf growth 96h – Primary qHTS for delayed death inhibitors of the malarial parasite plastid, 96 hour incubation; P. falciparum luciferase reporter growth, 96 h; Potency, µM (doses to about 28.7 µM), without a hit: at the highest dose activity change, negative = inhibition, usual class: inhibitors; 320,000 tested, 6.9% active; also: potency is read from the fitted curve at half-maximal effect; % is scaled to controls: 0 for no effect and ±100 for the full control effect
#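 Two-generation exposure (96 h) targets delayed-death phenotype. Reporter parasites carrying integrated firefly luciferase, in red cells at 2% hematocrit and 0.05% parasitemia final, kept at 37 C, 5% CO2; luminescence loss indicates inhibition.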
# CHX counter – Cycloheximide Counterscreen for Small Molecule Inhibitors of Shiga Toxin. max response, %. cell reporter, cycloheximide protein synthesis inhibition counterscreen. 300,000 tested, 12% active; in the data active = max response mostly above about 13%, no sharp cut-off; inactive = mostly below about 14%; also: read at 38.3 µM for the half of the compounds with a filed dose; 0% is about no effect
# Starred values were filed as active, the others as inactive; ? = inconclusive; nt = not tested or not shown. In the library only some 21% were active in any assay of this set; here they are far more common. Unless noted, calls follow the shape of the dose curve; as a rule, active = well fitted inhibition curve with a large enough effect; inconclusive = small, poorly fitted or top-dose-only effect, or another doubt; inactive = no such curve, though single readings can be large or run the other way.
SMILES,Pf growth 48h,Shiga inhibitor,Pf growth 96h,CHX counter
Cc1c(Cl)cccc1S(=O)(=O)Nc1ccnn1C,51.7%,-3.5,0.0%,-3.8
O=C(NCCc1c[nH]c2ccccc12)c1ccc([N+](=O)[O-])cc1,18.1%,79.8*,13.3%,38.0*
O=C(N[C@H]1CC1c1ccccc1)c1ccc([N+](=O)[O-])cc1 (stereo partly drawn),92.1%,111.7*,210.8%,45.6*
Cc1ccc(-c2nc3ncccc3o2)cc1NC(=O)Cc1ccc(Cl)cc1,3.2%,8.0,-16.0%,0.6
CCC(CCC(=O)NNC(=O)Cc1ccc([N+](=O)[O-])cc1)C(=O)O (stereo not drawn),-4.8%,17.4,45.9%,-2.6
Cc1cc(C(=O)CCl)c(C)n1Cc1ccco1,15.8%,43.3,197.0%,20.7
CCC(=O)NC(c1ccccc1Cl)c1c(O)ccc2ccccc12 (stereo not drawn),10.4µM*,-5.8,-20.3%,-1.4
CC(C)C(NC(=O)CCNC(=O)c1ccc([N+](=O)[O-])cc1)c1nc2ccccc2[nH]1 (stereo not drawn),6.3%,nt,-7.1%,nt
CC1CCCN(C(=S)Nc2ccc(Nc3ccccc3)cc2)C1 (stereo not drawn),130.3%,98.7*,6.4%,23.2*
c1ccc(-c2nn[nH]n2)c(Nc2cccc3c2CCCC3)c1,nt,-5.0,nt,-4.4
CC(NS(=O)(=O)c1ccccc1)C(=O)Nc1ccc2c(c1)OCCO2 (stereo not drawn),13.7%,15.7,7.38µM*,7.6
CC(Sc1ccc(Cl)cc1)C(=O)Nc1ccc2c(c1)OCO2 (stereo not drawn),?,5.4,11.1%,-2.9
COCC(=O)N1CCC(Oc2ccc(C(=O)NCc3cc(C)n(C)n3)cc2)CC1,6.4%,17.6,?,2.3
CCOc1ccc(C(=O)Nc2cc(-c3nc4ccccc4[nH]3)ccc2Cl)cc1[N+](=O)[O-],?,-4.4,24.6%,27.3*
O=C1NC(=O)N(Cc2ccc(F)cc2)C(=O)/C1=C\C=C\c1ccco1,-1.5%,11.3,-2.2%,-1.6
COc1ccccc1NC(=O)Nc1ccc(CC#N)cc1,94.5%,43.4*,81.7%,25.3*
CCOC(=O)C1(CC2CC2)CCN(C(=O)c2cccnc2C)CC1,-18.7%,24.0,-25.7%,16.9*
CCOC(=O)c1cc(-c2ccc(C)o2)n[nH]1,64.5%,28.0,nt,8.4
O=C(NCC(c1cccs1)N1CCOCC1)c1ccc(Cl)c(S(=O)(=O)N2CCOCC2)c1 (stereo not drawn),?,23.6,?,-0.9
COc1ccc(/C=C/c2nc(-c3ccccc3O)n(-c3ccccc3)n2)cc1,?,11.7,-95.4%,4.6
O=C(NC(=S)NCc1ccc(-c2nc3ccccc3s2)cc1)c1ccco1,184.9%,63.6*,14.7µM*,29.8*
Cc1cc(C)n2nc(-c3ccsc3-n3c(C)ccc3C)cc2n1,13.1µM*,-10.2,?,-2.4
CC(C)(C)C1COc2ccccc2N1C(=O)c1cccc(Cl)c1 (stereo not drawn),?,2.2,?,-4.3
CCNC(=O)O/N=C1\CCCCC1c1ccc([N+](=O)[O-])cc1[N+](=O)[O-] (stereo not drawn),?,37.8,?,-1.2
COc1ccc(C(=O)Nc2cc(OCc3ccccc3)c(Cl)cc2Cl)cc1,52.5%,5.0,60.7%,0.6
SMILES,Pf growth 48h,Shiga inhibitor,Pf growth 96h,CHX counter
CC1CN(C(=S)NC2CCCC2)CC(C)O1 (stereo not drawn),22.9%,-0.8,-13.7%,-2.3
Cc1nnsc1C(=O)N/N=C/c1ccccc1,6.7%,4.4,?,3.6
Cc1ccc(NCc2ccc([N+](=O)[O-])s2)cc1,22.5%,49.0*,?,25.3*
O=C(NCCc1ccccc1)c1ccccc1NC(=O)C1CCCO1 (stereo not drawn),100.9%,66.9*,?,29.9*
O=C(CSc1nnc(-c2c[nH]c3ccccc23)o1)c1ccc(-c2ccccc2)cc1,22.2%,3.3,0.4%,6.9
CC(=O)Nc1sc(NC(=O)c2ccccc2)nc1-c1cccs1,-2.9%,13.7,-28.4%,20.8
O=c1c2c3c(sc2[nH]c(=S)n1Cc1ccco1)CCC3,52.8%,15.6,46.0%,0.6
COc1ccc(NC2=NC3(CCCCC3)N=C(N)N2)cc1,0.928µM*,-12.9,?,-0.7
OCC1CCCN(C(=S)Nc2ccc(Oc3ccccc3)cc2)C1 (stereo not drawn),224.7%,80.5*,25.9%,43.1*
O=c1[nH]nc(SCCS(=O)(=O)c2ccc(F)cc2)n1-c1ccc2c(c1)OCCO2,6.1%,1.2,5.7%,1.7
O=C1[C@@H]2Cc3c([nH]c4ccccc34)C(c3ccccc3)N2C(=O)CN1CCO (stereo partly drawn),4.5%,-4.7,-2.0%,-3.0
Cc1c(-c2ccco2)[n+](=O)c2c(n1[O-])CCCCC2,nt,-7.8,10.4%,-2.8
C/C(=N\NC(=O)C1CCCC1)c1ccc(C(C)C)cc1,0.0%,51.7*,8.0%,23.6*
CNC(=O)NC(=O)C(c1ccccc1)N(C)CC1COc2ccccc2O1 (stereo not drawn),-12.7%,-6.2,?,-7.0
C/C(=N\NC1=NCCN1)c1ccc(N)c([N+](=O)[O-])c1,2.08µM*,6.4,?,11.9*
O=C(NC(=S)Nc1ccc2c(c1)OCCO2)c1ccccc1F,?,144.9*,?,40.9*
O=[N+]([O-])c1ccc(N2CCN(S(=O)(=O)c3ccccc3)CC2)cc1NCc1cccnc1,9.28µM*,-3.7,-0.5%,-0.5
COC(=O)c1cc(CNC(=O)c2ccc(S(=O)(=O)N(C)c3ccccc3)cc2)ccc1OC,3.7µM*,nt,11.7µM*,nt
S=C(c1ccc(-c2ccccc2Cl)o1)N1CCCCC1,191.1%,61.7*,212.6%,47.7*
COc1ccc(C(=O)Nc2ccc(NS(=O)(=O)c3ccccc3)cc2)cc1OC,-13.8%,-6.6,?,-6.0
Cc1oc(-c2ccccc2F)nc1CS(=O)CC(=O)NCc1ccc(F)cc1 (stereo not drawn),30.1%,4.1,2.94µM*,-1.2
CC(=O)N1CCc2ccc(S(=O)(=O)N3CC(C)OC(C)C3)cc21 (stereo not drawn),-16.4%,-1.8,?,-2.3
CCOC(=O)c1ccc(NC2c3ccccc3C(=O)N2c2ccc(C)cn2)cc1 (stereo not drawn),nt,25.7,11.7µM*,-2.8
CCCn1c(SCc2ccon2)nc2ccccc2c1=O,nt,-10.0,?,-3.5
C/C(Cn1cnc([N+](=O)[O-])n1)=N\NC(=O)c1ccccc1O,3.2%,39.3*,34.8%,23.6*
SMILES,Pf growth 48h,Shiga inhibitor,Pf growth 96h,CHX counter
COC(=O)C(C)N1C(=O)S/C(=C\c2cc(C)n(-c3ccccn3)c2C)C1=O (stereo not drawn),nt,90.2*,28.0%,43.3*
CC(C)CC(=O)Nc1ccc2oc(-c3cccnc3)nc2c1,10.5%,36.8,nt,26.5*
Cc1cc(C(=O)Cn2nnc3ccccc3c2=O)c(C)n1-c1c(C)n(C)n(-c2ccccc2)c1=O,9.2%,-12.2,-7.8%,-1.8
O=C(CNCc1cccc(Cl)c1)N1CCc2ccccc2C1,23.0%,33.2,23.3%,19.0
Cc1ccc(OCc2ccc(C(=O)Nc3ccc(S(N)(=O)=O)cc3)o2)cc1,?,4.6,26.0%,18.2
O=C(CSc1nc2ccccc2[nH]1)Nc1ccc(N2CCOCC2)cc1,?,30.2*,?,16.4*
CCOc1ccc(NCC(=O)N/N=C/C=C/c2ccccc2)cc1,3.3%,15.3,-11.1%,1.4
Cc1cc(-n2cnnn2)ccc1C(C)C,31.7%,32.8,37.5%,23.4*
Cc1ccc(NC(=O)COC(=O)c2nn(C)cc2Cl)cc1,27.8%,31.5,16.6%,14.6

# Bioassay records: PubChem BioAssay, National Center for Advancing Translational Sciences (NCATS)
